Results taken from PubChem BioAssay (EPA / NIEHS).
“And” between values parts separate entries of the source, which are not always exact repeats. Equal values may be shown once. Results filed as inconclusive are left out. Some compounds were tested as several samples or in several runs, with calls that do not always agree. The source made the active and inactive calls. The calls were made as follows, unless noted: active = hit-call score of the fitted dose curve at least 0.9, where 1 is the maximum; inconclusive = response in the unintended direction; inactive = score below 0.9.

Key:
[1] = biological target: Estrogen receptor (Homo sapiens) (UniProt P03372); assay: OT_ERa_GFPERaERE_0480: Odyssey Thera (OT) 8-hour HeLa Transcription Induction Assay for Estrogen Receptor (AID 2283381; active = hit-call score of the fitted dose curve at least 0.9, where 1 is the maximum; inactive = score below 0.9)
Summary of the method: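 Cells (HeLa) receive compound; after 8 h, reporter fluorescence is imaged and quantified by high-content analysis. Gain-of-signal relative to DMSO gives the endpoint.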

[2] = biological target: Estrogen receptor (Homo sapiens) (UniProt P03372); assay: OT_ERa_GFPERaERE_0120: Odyssey Thera (OT) 2-hour HeLa Transcription Induction Assay for Estrogen Receptor (AID 2283382)
Summary of the method: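 Measures ESR1 pathway reporter gain-of-signal in HeLa cells after a 2-hour treatment, detected as fluorescent protein induction by microscopy, DMSO as baseline.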

[3] = biological target: Bile acid receptor (Homo sapiens) (UniProt Q96RI1); assay: OT_FXR_FXRSRC1_0480: Odyssey Thera (OT) 8-hour HEK293T Protein-Complementation Assay for Farnesoid X receptor/SRC-1 Co-activator (AID 2283383)
Summary of the method: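 Co-activator recruitment to FXR was measured in living HEK293T cells, where interaction of the two fused partners restored an active fluorescent reporter. Signal gain after 8 h treatment was referenced to DMSO.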

[4] = biological target: Retinoic acid receptor RXR-alpha (Homo sapiens) (UniProt P19793); assay: OT_NURR1_NURR1RXRa_0480: Odyssey Thera (OT) 8-hour HEK293T Protein Complementation Assay for Nurr1/retinoid X receptor (RXR) (AID 2283385)
Summary of the method: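 Compounds are applied to HEK293T cells carrying Nurr1 and RXRα linked to reporter fragments. After 8 h, fluorescence intensity reports heterodimer formation, with DMSO as baseline.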

[5] = biological target: Retinoic acid receptor RXR-alpha (Homo sapiens) (UniProt P19793); assay: OT_NURR1_NURR1RXRa_1440: Odyssey Thera (OT) 24-hour HEK293T Protein Complementation Assay for Nurr1/retinoid X receptor (RXR) (AID 2283386)
Summary of the method: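 Measured as fluorescence from a reconstituted split reporter, this 24 h HEK293T complementation assay scores compound-induced gain of Nurr1/RXRα association relative to DMSO.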

[6] = biological target: Peroxisome proliferator-activated receptor gamma (Homo sapiens) (UniProt P37231); assay: OT_PPARg_PPARgSRC1_0480: Odyssey Thera (OT) 8-hour Protein-Complementation Assay for Peroxisome Proliferator-activated Receptor Gamma / SRC-1 Co-activator (AID 2283387)
Summary of the method: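 Protein-fragment complementation in HEK293T: Venus YFP halves (residues 1-158, 159-239, mutated to IFP1/IFP2) fused to PPARg/SRC-1. 8 h exposure; N/C ratio at 488 nm; DMSO negative control.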

[7] = biological target: Peroxisome proliferator-activated receptor gamma (Homo sapiens) (UniProt P37231); assay: OT_PPARg_PPARgSRC1_1440: Odyssey Thera (OT) 24-hour Protein-Complementation Assay for Peroxisome Proliferator-activated Receptor Gamma/ SRC-1 Co-activator (AID 2283388)
Summary of the method: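 HEK293T transiently transfected with PPARg/SRC-1 split-Venus YFP fusions 48 h before dosing, then treated 24 h at 37C. Fixed cells imaged; nuclear/cytoplasmic 488 nm fluorescence ratio, gain of signal versus DMSO.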

[8] = CEETOX_H295R_OHPROG: CeeTox H295R High-throughput Steroidogenesis Assay for OH-Progesterone (OHPROG) (AID 2283435; active = hit-call score of the fitted dose curve at least 0.9, where 1 is the maximum; inactive = score below 0.9;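 as to AC50: human adrenal H295R cells primed 48 h with 10 µM forskolin; 17alpha-hydroxyprogesterone secreted into medium measured by HPLC-MS/MS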); details: actives raise or lower the signal
Summary of the method: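 Secreted 17alpha-hydroxyprogesterone is read by tandem MS from media of forskolin-primed H295R cells dosed with chemical for 48 h. Activity is fitted in both directions against DMSO baseline; cytotoxic concentrations are re-tested diluted.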

[9] = CEETOX_H295R_PROG: CeeTox H295R High-throughput Steroidogenesis Assay for Progesterone (PROG) (AID 2283442; active = hit-call score of the fitted dose curve at least 0.9, where 1 is the maximum; inactive = score below 0.9;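 as to AC50: human H295R adrenal cells primed with 10 µM forskolin before dosing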); details: actives raise or lower the signal
Summary of the method: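 H295R adrenal cells prestimulated 48 h with 10 uM forskolin, then exposed 48 h to test chemical in 0.1% DMSO. Progesterone in medium quantified by HPLC-MS/MS after MTBE extraction; viability checked by MTT in same wells.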

[10] = read-out: Tumor necrosis factor receptor superfamily member 6 (Homo sapiens) (UniProt P25445); assay: LTEA_HepaRG_FAS: Life Technologies and Expression Analysis (LTEA) Assay for Fas cell surface death receptor (FAS) using HepaRG (AID 2283447; active = hit-call score of the fitted dose curve at least 0.9, where 1 is the maximum; inactive = score below 0.9); details: mRNA level, 48 h; actives raise or lower the signal
Summary of the method: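 Differentiated HepaRG cells in serum-free induction medium were exposed 48 h to 8 half-log concentrations up to 100 uM in 0.5% DMSO, in duplicate. FAS mRNA was measured by qRT-PCR normalised to ACTB, GAPDH and POLR2A; bidirectional fit versus DMSO.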

[11] = biological target: Estrogen receptor beta (Homo sapiens) (UniProt Q92731); assay: OT_ER_ERbERb_1440: Odyssey Thera (OT) 24-hour HEK293T Protein-Complementation Assay for Estrogen Receptor-beta/-beta Homodimer (AID 2283380);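 also: scored as signal increase over DMSO baseline for both agonists and antagonists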
Summary of the method: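 HEK293T cells stably expressing ER beta LBD (aa 310-547) homodimer fragment-complementation reporter, dosed 24 h. Cells formaldehyde-fixed, Draq5-stained; gain in nuclear (agonist) or nuclear plus cytoplasmic (antagonist) fluorescence versus DMSO read by laser scanning cytometry.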

[12] = CEETOX_H295R_11DCORT: CeeTox H295R High-throughput Steroidogenesis Assay for 11-Deoxycortisol (11DCORT) (AID 2283432; active = hit-call score of the fitted dose curve at least 0.9, where 1 is the maximum; inactive = score below 0.9;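 as to AC50: 11-deoxycortisol secreted into the medium measured by LC-MS/MS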); details: actives raise or lower the signal
Summary of the method: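 Adrenal carcinoma line H295R, run per OECD 456 with minor changes, was forskolin-stimulated (10 uM, 48 h) before a 48 h chemical exposure at 0.1% DMSO. Secreted 11-deoxycortisol was quantified by HPLC-MS/MS.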

[13] = CEETOX_H295R_CORTIC: CeeTox H295R High-throughput Steroidogenesis Assay for Corticosterone (CORTIC) (AID 2283437; active = hit-call score of the fitted dose curve at least 0.9, where 1 is the maximum; inactive = score below 0.9;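 also: corticosterone secreted into medium quantified by mass spectrometry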;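 as to AC50: human H295R adrenal cells prestimulated with forskolin before chemical exposure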); details: actives raise or lower the signal
Summary of the method: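 H295R adrenal cells prestimulated 48 hours with 10 uM forskolin, then exposed 48 hours to chemical in 0.1% DMSO. Corticosterone in medium measured by HPLC-MS/MS after MTBE extraction; MTT viability in the same wells; bidirectional fit versus DMSO.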

[14] = CEETOX_H295R_CORTISOL: CeeTox H295R High-throughput Steroidogenesis Assay for Cortisol (AID 2283438; active = hit-call score of the fitted dose curve at least 0.9, where 1 is the maximum; inactive = score below 0.9;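 also: cortisol secreted into medium quantified by LC-MS/MS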); details: actives raise or lower the signal
Summary of the method: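 Human adrenocortical H295R cells (passage ≤10) received test chemicals for 48 h after forskolin priming. Secreted cortisol was measured by LC-MS/MS.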

[15] = CEETOX_H295R_DOC: CeeTox H295R High-throughput Steroidogenesis Assay for DOC (AID 2283439; active = hit-call score of the fitted dose curve at least 0.9, where 1 is the maximum; inactive = score below 0.9); details: actives raise or lower the signal
Summary of the method: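 Secreted DOC was quantified from H295R media by HPLC-MS/MS after 48 h chemical exposure following 48 h forskolin (10 uM) prestimulation. Values were fitted in both directions relative to DMSO, the negative control and baseline.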

Measured: AC50

Sequence of Estrogen receptor (Homo sapiens) (P03372 whole entry, looked up): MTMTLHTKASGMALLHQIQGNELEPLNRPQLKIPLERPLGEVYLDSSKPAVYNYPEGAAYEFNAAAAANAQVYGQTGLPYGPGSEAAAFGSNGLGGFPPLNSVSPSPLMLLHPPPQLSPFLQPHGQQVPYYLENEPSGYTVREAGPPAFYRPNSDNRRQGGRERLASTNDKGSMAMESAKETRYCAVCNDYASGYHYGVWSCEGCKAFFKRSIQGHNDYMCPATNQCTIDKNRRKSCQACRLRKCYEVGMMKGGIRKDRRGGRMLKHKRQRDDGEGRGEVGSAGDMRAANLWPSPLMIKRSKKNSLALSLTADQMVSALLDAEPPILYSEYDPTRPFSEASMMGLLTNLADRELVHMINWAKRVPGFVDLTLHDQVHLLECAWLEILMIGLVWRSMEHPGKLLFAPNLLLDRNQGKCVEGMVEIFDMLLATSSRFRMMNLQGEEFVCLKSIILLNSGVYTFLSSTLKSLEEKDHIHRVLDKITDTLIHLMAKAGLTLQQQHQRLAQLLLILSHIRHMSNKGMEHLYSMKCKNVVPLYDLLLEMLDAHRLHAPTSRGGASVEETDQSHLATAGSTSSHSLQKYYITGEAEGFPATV
Sequence of Retinoic acid receptor RXR-alpha (Homo sapiens) (P19793 whole entry, looked up, the tested form may be a part): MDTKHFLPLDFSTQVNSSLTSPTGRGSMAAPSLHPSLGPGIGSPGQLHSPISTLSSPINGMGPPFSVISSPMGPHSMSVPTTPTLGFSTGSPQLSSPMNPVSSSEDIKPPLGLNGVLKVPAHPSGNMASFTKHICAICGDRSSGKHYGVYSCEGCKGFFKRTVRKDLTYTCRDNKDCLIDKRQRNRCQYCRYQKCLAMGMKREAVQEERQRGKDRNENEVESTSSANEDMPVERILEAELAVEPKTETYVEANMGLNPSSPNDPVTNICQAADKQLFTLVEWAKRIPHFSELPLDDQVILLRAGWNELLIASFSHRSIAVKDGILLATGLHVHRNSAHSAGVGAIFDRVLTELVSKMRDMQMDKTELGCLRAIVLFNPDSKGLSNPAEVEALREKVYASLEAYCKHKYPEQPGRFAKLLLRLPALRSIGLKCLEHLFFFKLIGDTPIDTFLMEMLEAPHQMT
Sequence of Bile acid receptor (Homo sapiens) (Q96RI1 whole entry, looked up, the tested form may be a part): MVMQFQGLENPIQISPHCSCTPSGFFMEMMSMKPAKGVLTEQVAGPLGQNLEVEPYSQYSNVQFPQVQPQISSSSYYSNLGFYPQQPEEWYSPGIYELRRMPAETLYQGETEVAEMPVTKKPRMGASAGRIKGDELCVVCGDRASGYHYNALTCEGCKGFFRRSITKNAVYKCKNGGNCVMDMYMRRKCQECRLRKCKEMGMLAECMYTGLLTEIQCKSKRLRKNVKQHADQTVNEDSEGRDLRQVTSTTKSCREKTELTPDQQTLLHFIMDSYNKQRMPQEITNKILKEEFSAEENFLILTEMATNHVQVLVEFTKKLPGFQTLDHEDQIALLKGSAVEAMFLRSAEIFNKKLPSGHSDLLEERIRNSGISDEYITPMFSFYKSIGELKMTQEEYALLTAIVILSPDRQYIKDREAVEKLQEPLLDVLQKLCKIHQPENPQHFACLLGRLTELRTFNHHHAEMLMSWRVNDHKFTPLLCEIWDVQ
Sequence of Peroxisome proliferator-activated receptor gamma (Homo sapiens) (P37231 whole entry, looked up, the tested form may be a part): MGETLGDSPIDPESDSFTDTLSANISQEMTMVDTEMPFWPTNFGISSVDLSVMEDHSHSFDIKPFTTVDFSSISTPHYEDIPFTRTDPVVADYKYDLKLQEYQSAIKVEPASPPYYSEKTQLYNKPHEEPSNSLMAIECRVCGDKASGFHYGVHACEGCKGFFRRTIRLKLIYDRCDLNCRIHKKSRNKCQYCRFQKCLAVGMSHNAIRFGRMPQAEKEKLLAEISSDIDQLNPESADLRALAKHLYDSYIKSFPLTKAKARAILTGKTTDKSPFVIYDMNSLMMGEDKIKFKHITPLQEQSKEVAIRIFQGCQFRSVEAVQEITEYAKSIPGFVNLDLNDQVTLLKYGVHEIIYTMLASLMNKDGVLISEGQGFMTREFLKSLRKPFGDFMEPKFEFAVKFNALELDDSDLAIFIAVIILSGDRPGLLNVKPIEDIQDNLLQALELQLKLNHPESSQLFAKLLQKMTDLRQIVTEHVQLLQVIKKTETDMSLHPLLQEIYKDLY
Sequence of Estrogen receptor beta (Homo sapiens) (Q92731 whole entry, looked up, the tested form may be a part): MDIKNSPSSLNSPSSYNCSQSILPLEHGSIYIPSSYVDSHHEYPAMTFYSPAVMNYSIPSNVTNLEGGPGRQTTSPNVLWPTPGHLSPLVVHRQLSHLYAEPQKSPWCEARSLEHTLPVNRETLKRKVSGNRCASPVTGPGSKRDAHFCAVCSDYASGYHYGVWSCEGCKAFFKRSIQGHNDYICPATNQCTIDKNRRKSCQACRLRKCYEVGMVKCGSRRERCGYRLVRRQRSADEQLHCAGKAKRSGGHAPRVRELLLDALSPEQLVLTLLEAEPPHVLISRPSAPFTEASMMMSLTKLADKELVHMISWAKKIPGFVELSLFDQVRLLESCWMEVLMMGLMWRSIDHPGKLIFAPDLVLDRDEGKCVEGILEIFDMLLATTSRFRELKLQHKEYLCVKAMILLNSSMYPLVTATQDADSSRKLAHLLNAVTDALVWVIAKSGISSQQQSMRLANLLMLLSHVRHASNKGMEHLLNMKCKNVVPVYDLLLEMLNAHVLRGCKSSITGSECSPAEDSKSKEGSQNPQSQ

Nc1ccc(S(=O)(=O)c2ccc(N)cc2)cc1
active: [8] 30.5 µM | [9] 36.1 µM
inactive: [1] | [2] | [3] | [4] | [5] | [6] | [7] | [10]

CCCCC(CC)COC(=O)CC(C(=O)OCC(CC)CCCC)S(=O)(=O)O (stereo not drawn)
active: [1] 22.8 µM | [2] 21.3 µM | [10] 83.5 µM
inactive: [11] | [4] | [6] | [7]

Cc1ccc(Cl)cc1
inactive: [1] | [2] | [3] | [4] | [5] | [6] | [7] | [10]

CC(=O)OC/C=C(\C)CCC=C(C)C
inactive: [1] | [2] | [4] | [5] | [6] | [7] | [10]

NCC1(Cc2noc(=O)[nH]2)CCCCC1
inactive: [1] | [2] | [4] | [5] | [6] | [7] | [10]

Cc1nc(C)nc(N2C[C@@H](C)N(c3ccnc([C@@H](C)O)n3)[C@@H](C)C2)n1
inactive: [1] | [2] | [4] | [6] | [7] | [12] | [8] | [13] | [14] | [15] | [9] | [10]

CC1(C)CC(N=C=O)CC(C)(CN=C=O)C1 (stereo not drawn)
inactive: [1] | [2] | [3] | [4] | [5] | [6] | [7] | [8] | [9] | [10]

Nc1ccc2c(c1)C(=O)c1ccccc1C2=O
inactive: [1] | [2] | [6] | [7] | [12] | [14] | [15] | [10]
active: [8] 7.84 µM | [13] 4.17 µM | [9] 6.71 µM

CNCc1cc(F)ccc1Oc1ccc(Cl)c(Cl)c1
active: [1] 75.6 µM | [2] 70.5 µM
inactive: [11] | [6] | [7] | [10]

COc1cc(S(=O)(=O)O)c(C)cc1N=Nc1c(O)ccc2cc(S(=O)(=O)O)ccc12
active: [4] 50 µM and 61.4 µM | [5] 75.9 µM
inactive: [1] | [2] | [3] | [5] | [6] | [7] | [10]

CC=Cc1ccc(O)c(OC)c1
active: [1] 76.2 µM
inactive: [2] | [4] | [5] | [6] | [7] | [8] | [9] | [10]

NC(=O)Cn1c(=O)cc(CCN2CCN(c3nccc4sccc34)CC2)c2ccc(F)cc21
active: [12] 27.6 µM | [8] 7.83 µM | [13] 4.46 µM | [14] 25 µM | [15] 16.9 µM | [9] 2.02 µM
inactive: [1] | [2] | [3] | [6] | [7] | [10]
